The nature of experiment [1]: binders of probe aFSTL3 on microarray, primary screen, stem cell growth factor project, biochemical, small-molecule microarray, fluorescence 635/667 (AID 1064).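 Note: measures binding of the biotinylated anti-FSTL3 antibody to printed compounds.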 Particulars: higher = more signal.
Experiment [2] can be described thus: binders from COS7 lysate, DM2A8 probe, primary screen, torsin A project, cell lysate, small-molecule microarray, fluorescence 635/667 (AID 1065). Conditions: higher = more signal, COS7 lysate expressing mutant human TOR1A.
A short description of experiment [3]: binders of probe aFGF2 on microarray, primary screen, stem cell growth factor project, biochemical, small-molecule microarray, fluorescence 635/667 (AID 1067).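 Note: measures binding of biotinylated aFGF2 protein to printed compounds on slides; z-score merges feature fluorescence and signal-to-noise across triplicate slides.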 Conditions: higher = more signal.
Experiment [4] is described as follows: binders of probe aFGF10 on microarray, primary screen, stem cell growth factor project, biochemical, small-molecule microarray, fluorescence 635/667 (AID 1071).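 Note: score merges 667 nm spot intensity and signal to noise from triplicate slides.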 Particulars: higher = more signal.
Experiment [5] has as its target Neurogenic locus notch homolog protein 2 (Homo sapiens) (UniProt Q04721). As to the kind of experiment: Notch2 binders on small-molecule microarrays, primary screen, biochemical, small-molecule microarray, 635 nm fluorescence, stem cell growth factors (AID 1073). Conditions: Notch2 binding, higher = more signal.
In experiment [6] the target is Pro-neuregulin-1, membrane-bound isoform (Homo sapiens) (UniProt Q02297). As to the kind of experiment: NRG1 binders on small-molecule microarrays, primary screen, psychiatric disease protein project, biochemical, small-molecule microarray, fluorescence 635/667 (AID 1075).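 Note: score combines 667 nm spot fluorescence with signal to noise.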 Conditions: NRG1 binding, 635 nm fluorescence, higher = more signal.
Experiment [7] deals with Neuregulin-1 EGF-like domain. As to the kind of experiment: binders of neuregulin-1 EGF-like domain, primary screen, biochemical, small-molecule microarray, 635 nm fluorescence (AID 1081).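 Note: binding of the protein to compounds printed on small-molecule microarray slides.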 Conditions: small-molecule microarray binding, higher = more signal.
The nature of experiment [8]: FRG1 promoter luciferase signal modulators, primary screen, FRG1 inhibition for FSHD, cell-based, C2C12 myotubes, firefly/Renilla luciferase, luminescence (AID 1084). Conditions: higher = more signal, called active from +8 up or from −8 down.
Experiment [9] in a line: binders of probe aFST on microarray, primary screen, stem cell growth factor project, biochemical, small-molecule microarray, fluorescence 635/667 (AID 1086).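 Note: score merges 667 nm fluorescence with signal-to-noise of each printed compound spot.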 Conditions: higher = more signal.
A short description of experiment [10]: binders of probe aHhip on microarray, primary screen, stem cell growth factor project, biochemical, small-molecule microarray, fluorescence 635/667 (AID 1087).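 Note: score merges spot fluorescence at 667nm with spot signal to noise ratio.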 Conditions: higher = more signal.
Experiment [11] concerns PRMT1 (protein arginine N-methyltransferase 1). As to the kind of experiment: PRMT1 binders on small-molecule microarrays, primary screen, biochemical, small-molecule microarray, 635 nm fluorescence (AID 1088).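 Note: binding of Prmt1 protein to compounds spotted on small-molecule microarray slides.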 Particulars: small-molecule microarray binding, higher = more signal.
The nature of experiment [12]: yeast growth modulation, basal conditions, primary screen, YJM789 clinical isolate, OD600, 24 h (AID 1089).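 Note: growth of clinical yeast isolate S. cerevisiae YJM 789 seeded 1000 cells per well; test concentration not given here.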 Conditions: S. cerevisiae YJM789 growth, higher = more signal, called active from +8 up or from −8 down.
Experiment [13] in a line: fission yeast growth modulation, primary screen, strain 972, OD600, 24 h, no modulator (AID 1090).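 Note: basal condition with compound alone and no growth modifier present; test concentration not given here.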 Conditions: S. pombe 972 growth, higher = more signal, called active from +8 up or from −8 down.
Experiment [14] can be described thus: S. cerevisiae growth modulation with rapamycin, primary screen, strain BY4716, OD600, 96 h (AID 1091). Note: test concentration not given here. Particulars: higher = more signal, called active from +8 up or from −8 down.
The target of experiment [15] is Torsin-1A-interacting protein 2 (Homo sapiens) (UniProt Q8NFQ8). As to the kind of experiment: LULL1 binders on small-molecule microarray, primary screen, cell lysate, human LULL1 lysate, 635/667 nm fluorescence (AID 1092).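 Note: probe is lysate of COS7 cells overexpressing human LULL1; score merges per-feature 667 nm fluorescence with signal-to-noise.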 Conditions: hLULL1 lysate binding, 635 nm fluorescence, higher = more signal.
Experiment [16] is described as follows: E. coli growth modulation, two-sided OD650, primary screen, E. coli filamentation project, strain DRC41, 24 h (AID 1093).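 Note: MC1000 strain lacking acrAB efflux and sulA so SOS filamentation is blocked; test concentration not given here.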 Particulars: OD650, 24 h, higher = more signal, called active from +8 up or from −8 down.
A short description of experiment [17]: small-molecule microarray binders of probe aLefty2, primary screen, biochemical, biotinylated probe, 635/667 nm fluorescence (AID 1094).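 Note: score merges spot fluorescence near 667 nm with spot signal-to-noise ratio.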 Particulars: higher = more signal.
The subject of experiment [18] is Noggin (protein binding on small-molecule microarray). As to the kind of experiment: Noggin binders on small-molecule microarray, primary screen, biochemical, 635/667 nm fluorescence (AID 1095).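 Note: score merges 667 nm feature fluorescence with signal to noise over triplicate slides.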 Conditions: 635 nm fluorescence, higher = more signal.
For experiment [19], the target named is Neurogenic locus notch homolog protein 3 (Homo sapiens) (UniProt Q9UM47). As to the kind of experiment: NOTCH3 binders on small-molecule microarray, primary screen, biochemical, 635/667 nm fluorescence (AID 1096). Conditions: NOTCH3 binding, 635 nm fluorescence, higher = more signal.
Experiment [20] is described as follows: small-molecule microarray binders of probe aEGFR, primary screen, biochemical, biotinylated probe, 635/667 nm fluorescence (AID 1097).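 Note: probe is a biotinylated anti-EGFR antibody binding compounds printed on slides; score combines fluorescence near 667 nm and signal to noise of each spot.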 Conditions: higher = more signal.

The source made the active and inactive calls.

Torsin-1A-interacting protein 2 (Homo sapiens), sequence (Q8NFQ8 whole entry, looked up): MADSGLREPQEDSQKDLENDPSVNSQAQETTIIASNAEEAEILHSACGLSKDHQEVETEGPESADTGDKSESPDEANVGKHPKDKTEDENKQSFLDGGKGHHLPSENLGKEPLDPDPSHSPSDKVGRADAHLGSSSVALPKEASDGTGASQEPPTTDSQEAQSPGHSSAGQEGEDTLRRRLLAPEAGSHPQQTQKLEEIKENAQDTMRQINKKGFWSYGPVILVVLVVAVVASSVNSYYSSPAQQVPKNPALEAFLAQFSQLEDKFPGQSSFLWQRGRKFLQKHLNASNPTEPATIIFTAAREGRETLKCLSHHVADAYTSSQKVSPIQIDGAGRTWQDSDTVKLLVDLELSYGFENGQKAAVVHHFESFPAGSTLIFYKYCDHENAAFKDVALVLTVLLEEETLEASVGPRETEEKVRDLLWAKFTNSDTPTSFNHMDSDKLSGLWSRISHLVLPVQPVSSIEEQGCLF
Neurogenic locus notch homolog protein 3 (Homo sapiens), sequence (Q9UM47 whole entry, looked up): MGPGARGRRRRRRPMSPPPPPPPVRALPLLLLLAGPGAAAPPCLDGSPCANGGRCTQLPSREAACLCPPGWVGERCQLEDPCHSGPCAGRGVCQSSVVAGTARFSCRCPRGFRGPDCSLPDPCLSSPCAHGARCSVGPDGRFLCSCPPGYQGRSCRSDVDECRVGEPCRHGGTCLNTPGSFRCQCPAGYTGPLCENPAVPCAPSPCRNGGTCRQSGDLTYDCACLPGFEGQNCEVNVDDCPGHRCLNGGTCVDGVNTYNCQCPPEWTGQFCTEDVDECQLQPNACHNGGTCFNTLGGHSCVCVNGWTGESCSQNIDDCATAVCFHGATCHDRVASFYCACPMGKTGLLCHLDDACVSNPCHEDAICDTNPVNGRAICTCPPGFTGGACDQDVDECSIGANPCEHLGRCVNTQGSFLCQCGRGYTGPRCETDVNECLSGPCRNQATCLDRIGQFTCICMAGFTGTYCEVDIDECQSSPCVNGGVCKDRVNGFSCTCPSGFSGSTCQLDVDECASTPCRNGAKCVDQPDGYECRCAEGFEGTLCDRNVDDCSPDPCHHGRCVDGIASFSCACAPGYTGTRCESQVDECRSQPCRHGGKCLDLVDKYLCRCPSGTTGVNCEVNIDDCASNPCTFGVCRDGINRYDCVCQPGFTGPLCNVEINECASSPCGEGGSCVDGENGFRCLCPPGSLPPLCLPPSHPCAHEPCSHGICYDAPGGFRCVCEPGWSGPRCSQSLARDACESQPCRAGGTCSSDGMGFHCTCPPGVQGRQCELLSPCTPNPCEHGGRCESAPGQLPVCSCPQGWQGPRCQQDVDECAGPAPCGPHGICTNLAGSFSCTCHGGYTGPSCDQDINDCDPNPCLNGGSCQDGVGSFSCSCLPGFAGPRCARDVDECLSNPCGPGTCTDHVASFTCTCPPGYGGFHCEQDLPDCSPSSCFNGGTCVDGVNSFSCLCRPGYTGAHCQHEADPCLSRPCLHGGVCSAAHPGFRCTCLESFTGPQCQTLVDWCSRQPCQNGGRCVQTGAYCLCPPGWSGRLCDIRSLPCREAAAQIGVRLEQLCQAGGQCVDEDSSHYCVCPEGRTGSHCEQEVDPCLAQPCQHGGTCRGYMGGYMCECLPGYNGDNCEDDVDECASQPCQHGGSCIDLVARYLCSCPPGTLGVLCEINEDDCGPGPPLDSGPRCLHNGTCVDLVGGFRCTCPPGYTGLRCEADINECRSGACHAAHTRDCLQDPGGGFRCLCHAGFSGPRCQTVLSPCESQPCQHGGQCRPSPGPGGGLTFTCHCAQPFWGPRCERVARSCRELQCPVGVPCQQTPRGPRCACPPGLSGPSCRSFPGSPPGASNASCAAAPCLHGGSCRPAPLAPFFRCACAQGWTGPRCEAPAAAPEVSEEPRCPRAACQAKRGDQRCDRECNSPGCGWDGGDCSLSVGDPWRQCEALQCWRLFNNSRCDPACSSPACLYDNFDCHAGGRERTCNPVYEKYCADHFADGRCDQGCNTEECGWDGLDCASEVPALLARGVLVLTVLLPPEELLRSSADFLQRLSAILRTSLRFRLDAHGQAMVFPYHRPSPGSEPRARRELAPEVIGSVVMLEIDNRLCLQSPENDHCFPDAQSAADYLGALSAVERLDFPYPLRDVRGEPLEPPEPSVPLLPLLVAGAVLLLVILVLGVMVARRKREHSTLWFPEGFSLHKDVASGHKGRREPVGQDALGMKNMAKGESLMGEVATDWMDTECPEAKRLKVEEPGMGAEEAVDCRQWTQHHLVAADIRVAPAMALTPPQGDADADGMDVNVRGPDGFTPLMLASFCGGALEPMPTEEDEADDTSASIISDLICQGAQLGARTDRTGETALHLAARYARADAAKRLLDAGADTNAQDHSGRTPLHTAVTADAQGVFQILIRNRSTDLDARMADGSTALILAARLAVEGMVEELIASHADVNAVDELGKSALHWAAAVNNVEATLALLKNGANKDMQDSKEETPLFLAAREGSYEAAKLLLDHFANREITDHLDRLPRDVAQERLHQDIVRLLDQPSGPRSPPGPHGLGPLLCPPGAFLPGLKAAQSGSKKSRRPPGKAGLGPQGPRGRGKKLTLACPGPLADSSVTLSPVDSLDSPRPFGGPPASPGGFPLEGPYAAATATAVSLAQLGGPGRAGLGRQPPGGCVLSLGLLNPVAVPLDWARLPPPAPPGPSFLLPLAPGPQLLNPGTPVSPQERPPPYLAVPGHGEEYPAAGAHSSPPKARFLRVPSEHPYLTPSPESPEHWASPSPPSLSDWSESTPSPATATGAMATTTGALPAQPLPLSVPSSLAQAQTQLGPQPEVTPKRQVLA
Pro-neuregulin-1, membrane-bound isoform (Homo sapiens), sequence (Q02297 whole entry, looked up, the tested form may be a part, canonical isoform): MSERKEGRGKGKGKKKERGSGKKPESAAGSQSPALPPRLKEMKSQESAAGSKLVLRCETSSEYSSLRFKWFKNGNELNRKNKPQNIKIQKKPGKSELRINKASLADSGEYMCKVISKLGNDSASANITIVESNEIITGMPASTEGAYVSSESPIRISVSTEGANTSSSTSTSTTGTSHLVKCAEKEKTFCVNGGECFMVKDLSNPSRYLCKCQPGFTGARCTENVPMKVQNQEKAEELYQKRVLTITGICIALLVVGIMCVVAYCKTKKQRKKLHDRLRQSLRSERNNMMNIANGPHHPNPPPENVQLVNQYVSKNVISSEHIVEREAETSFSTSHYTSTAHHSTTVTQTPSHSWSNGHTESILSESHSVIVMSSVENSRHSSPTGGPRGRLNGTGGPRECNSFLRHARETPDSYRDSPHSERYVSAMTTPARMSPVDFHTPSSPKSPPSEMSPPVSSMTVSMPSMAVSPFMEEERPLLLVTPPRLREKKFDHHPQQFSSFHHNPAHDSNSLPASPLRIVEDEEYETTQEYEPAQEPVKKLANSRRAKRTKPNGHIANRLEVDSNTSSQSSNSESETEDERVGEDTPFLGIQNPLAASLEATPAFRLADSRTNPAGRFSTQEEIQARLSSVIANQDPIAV

In the case of `CO[C@@H]1[C@H](O)CO[C@H]1C=Cc1ccccc1`, the composite z-score in experiment [1] was -0.392; in experiment [2], -0.0641; in experiment [3] it was -0.0715; in experiment [4], 0.211; in experiment [5], 0.128; in experiment [6] it was 0.206. For the same compound, the composite z-score in experiment [7] was 0.874; in experiment [9], 0.228; in experiment [10] it was -0.283; in experiment [11], 0.524; in experiment [15] it was 0.363; in experiment [17], -0.0895. Further, the composite z-score in experiment [18] was 0.396; in experiment [19], 0.0872; in [20] it was -0.0581. Besides, the z-score is -0.253 (inactive) in experiment [8]; 0.335 (inactive) in experiment [12]; -1.14 (inactive) in experiment [13]; -0.376 (inactive) in [14]; 0.447 (inactive) in [16].

With `C[C@@H]1CC[C@H]2C(=O)OC(Cc3ccccc3)CN2[C@H]1c1ccc(Br)cc1` (stereo not given in full), the composite z-score in experiment [1] was -0.438; in experiment [2], -0.441; in [3], -0.156; in [4], 0.578; in experiment [5], -0.125; in experiment [6], 0.485. In addition, the composite z-score is 1.01 in experiment [7]; -0.103 in experiment [9]; 0.0373 in [10]; 1.28 in [11]; 1.18 in [15]; -0.0923 in [17]. In addition, the results for the composite z-score in experiment [18], in [19] and in [20] were 0.151, 0.0343 and -0.133, respectively. The z-score in [8] was -0.156 (inactive); in experiment [12] it was 0.127 (inactive); in experiment [13], -6.77 (inactive); in [14], -0.624 (inactive); in [16], 0.823 (inactive).

Consider `CC(=O)OC[C@H]1O[C@H](CC=NOC(C)CN2CCCc3nc(C)c(C)cc32)C=C[C@@H]1OC(C)=O` (stereo not given in full), for which the composite z-score is -0.255 in [1]; 0.28 in experiment [2]; -0.0621 in experiment [3]; 0.677 in [4]; 0.804 in experiment [5]; -0.188 in experiment [6]. Further, the composite z-score in [7] is 0.819; in experiment [9], 0.371; in [10], 0.0637; in experiment [11] it was 1.19; in [15], 0.771; in experiment [17], 0.0961. Also, the figures for the composite z-score in experiment [18], in experiment [19] and in experiment [20] were 0.977, 1.04 and 0.0473, respectively. Also, the z-score is 0.437 (inactive) in experiment [8]; 0.489 (inactive) in experiment [12]; 0.483 (inactive) in experiment [13]; -0.344 (inactive) in experiment [14]; 1.14 (inactive) in experiment [16].

Take `C=CC[C@@H]1C=C[C@H](ON=CC[C@@H]2C=C[C@H](OC(C)=O)[C@@H](COC(C)=O)O2)[C@@H](CO)O1`: the composite z-score in [1] is -0.256; in experiment [2], 0.52; in experiment [3], -0.0864; in [4], 0.75; in [5], 1.12; in [6] it was 1.06. Moreover, the composite z-score was 1.11 in [7]; 1.06 in experiment [9]; -0.314 in experiment [10]; 1.26 in [11]; 1.3 in experiment [15]; 0.235 in experiment [17]. The composite z-score in [18] was found to be 0.984; in experiment [19] it was 1.05; in experiment [20], 0.169. The z-score in experiment [8] was 0.411 (inactive); in [12], 0.953 (inactive); in experiment [13], 0.489 (inactive); in experiment [14], 0.476 (inactive); in [16], 0.558 (inactive).

Consider `C=CC[C@@H]1C=C[C@H](Oc2ccc(C)cc2)[C@@H](COC(=O)NCc2cccc3ccccc23)O1`, for which the composite z-score in [1] is -0.406; in experiment [2], 0.012; in [3], -0.144; in experiment [4], 0.655; in experiment [5] it was -0.141; in experiment [6], 0.528. In addition, the composite z-score in experiment [7] was 0.724; in experiment [9], -0.174; in experiment [10], -0.251; in experiment [11], 0.261; in experiment [15] it was 0.557; in experiment [17], -0.116. For the same compound, the composite z-score was 0.725 in experiment [18], -0.0971 in [19] and -0.136 in [20]. For the same compound, the z-score in experiment [8] is -0.446 (inactive); in experiment [12] it was 0.697 (inactive); in [13] it was -0.341 (inactive); in experiment [14], 0.774 (inactive); in experiment [16], -0.61 (inactive).

Consider `CC(C)[C@@H](OCc1ccccc1)[C@H](C)C=NOC[C@@H](O)[C@H]1O[C@@H]2OC(C)(C)O[C@@H]2[C@H]1O`, for which the composite z-score in experiment [1] was -0.365; in [2] it was 0.116; in experiment [3], -0.198; in experiment [4], 0.492; in experiment [5], 0.25; in experiment [6], 0.125. The composite z-score was 0.361 in [7]; 0.307 in experiment [9]; -0.0645 in experiment [10]; 0.763 in experiment [11]; 0.758 in [15]; -0.132 in experiment [17]. The composite z-score is 1.07 in experiment [18], 0.676 in [19] and -0.0828 in [20]. Besides, the z-score in [8] is 0.417 (inactive); in [12], 0.87 (inactive); in [13], 1.05 (inactive); in [14], 0.821 (inactive); in experiment [16] it was 0.517 (inactive).

The record behind these values is PubChem BioAssay.
